Test results taken from the supplement of paper PMC12067093, “Discovery and optimisation of a covalent ligand for TRIM25 and its application to targeted protein ubiquitination” (Chemical Science, 2025).
About 21,000 targets were measured; listed, in parts, are those with the largest changes and a random draw of the rest.

Target: XPOT_O43592_877_HIVPACFLAPLK (UniProt O43592)
Assay: probe-labelled cysteine peptide fold change vs DMSO (competition) (log2 fold change); higher = less target engagement (more negative = stronger competition)
Conditions: THP-1, incubation time: 4 h
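Further: competitive chemoproteomic profiling in live THP-1 cells with an iodoacetamide desthiobiotin (IA-DTB) probe, comparing probe-labelled peptide intensities in compound-treated cells against DMSO-treated controls.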

UniProt O43592, sequence (O43592 whole entry, looked up): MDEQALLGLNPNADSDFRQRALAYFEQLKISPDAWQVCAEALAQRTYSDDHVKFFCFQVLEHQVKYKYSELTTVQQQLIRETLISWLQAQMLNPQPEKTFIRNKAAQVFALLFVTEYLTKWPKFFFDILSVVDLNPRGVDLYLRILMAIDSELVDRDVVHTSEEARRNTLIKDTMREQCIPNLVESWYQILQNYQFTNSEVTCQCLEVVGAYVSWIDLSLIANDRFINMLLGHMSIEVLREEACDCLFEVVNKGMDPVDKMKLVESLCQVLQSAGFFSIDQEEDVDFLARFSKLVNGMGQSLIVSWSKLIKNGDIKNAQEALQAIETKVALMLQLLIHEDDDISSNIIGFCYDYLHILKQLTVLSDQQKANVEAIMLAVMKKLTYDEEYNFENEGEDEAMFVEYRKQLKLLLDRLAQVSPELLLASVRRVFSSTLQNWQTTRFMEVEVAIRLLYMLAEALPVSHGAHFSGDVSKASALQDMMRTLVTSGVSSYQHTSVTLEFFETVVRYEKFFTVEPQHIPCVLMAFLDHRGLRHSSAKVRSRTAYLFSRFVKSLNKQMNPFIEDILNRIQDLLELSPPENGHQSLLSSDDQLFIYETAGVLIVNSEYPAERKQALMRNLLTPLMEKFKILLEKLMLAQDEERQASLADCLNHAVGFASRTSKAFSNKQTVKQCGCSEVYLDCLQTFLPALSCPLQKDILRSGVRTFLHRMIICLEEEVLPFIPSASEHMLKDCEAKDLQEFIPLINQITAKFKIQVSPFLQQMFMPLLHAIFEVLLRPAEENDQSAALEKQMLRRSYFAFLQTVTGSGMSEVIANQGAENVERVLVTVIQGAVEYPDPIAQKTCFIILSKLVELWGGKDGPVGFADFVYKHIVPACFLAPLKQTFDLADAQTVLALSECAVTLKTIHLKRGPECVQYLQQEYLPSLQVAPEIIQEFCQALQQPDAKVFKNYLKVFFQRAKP

SMILES: CC1Cc2ccccc2N1C(=O)C1CCCN(C(=O)CCl)C1 (mixture of isomers) [TRIM25 ligand 11 (diastereomer mixture)]
- probe-labelled cysteine peptide fold change (10 µM): 0.0433
- probe-labelled cysteine peptide fold change (50 µM): 0.0734
